An excerpt weighted towards active compounds, which were near 2% of everything screened.
MBD2 DNA inh – inhibitors of MBD2 binding to methylated DNA, primary screen, biochemical, TR-FRET, DNA-binding domain, human | Methyl-CpG-binding domain protein 2 (Homo sapiens), Q9UBB5 | MBD2 binding to methylated oligonucleotide | inhibition, % at 4.4 µM | hit rate 0.31% among 370,000 | AID 686964, 2013; in the data active = inhibition above about 13%
Target sequence (Q9UBB5 whole entry, looked up, the tested form may be a part): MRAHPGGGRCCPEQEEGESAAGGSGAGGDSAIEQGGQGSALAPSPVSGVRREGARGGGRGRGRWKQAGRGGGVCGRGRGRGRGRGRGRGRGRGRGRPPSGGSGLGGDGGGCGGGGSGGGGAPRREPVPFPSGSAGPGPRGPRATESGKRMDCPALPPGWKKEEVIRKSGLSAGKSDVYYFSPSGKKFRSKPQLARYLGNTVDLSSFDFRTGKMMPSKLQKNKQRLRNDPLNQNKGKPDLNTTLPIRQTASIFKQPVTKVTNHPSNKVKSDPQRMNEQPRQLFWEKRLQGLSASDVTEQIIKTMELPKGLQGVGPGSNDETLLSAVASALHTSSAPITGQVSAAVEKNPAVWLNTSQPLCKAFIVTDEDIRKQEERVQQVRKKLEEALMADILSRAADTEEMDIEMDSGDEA
UHRF1 binding – UHRF1 methylated DNA binding inhibitors, primary screen, counter-screen for MBD2 inhibitor project, biochemical, TR-FRET, human UHRF1, single concentration; AID 687016, 2013; hit rate 0.75% among 370,000; E3 ubiquitin-protein ligase UHRF1 (Homo sapiens), Q96T88; inhibition, % at 4.4 µM; UHRF1 binding to methylated oligo; in the data active = inhibition above about 21%;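 also: UHRF1 SRA domain binding a hemimethylated CpG hairpin DNA probe; 0% = median of test compound wells and 100% = reference inhibitor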
Rin1-Abl PPI inh – inhibitors of Rin1-Abl protein binding, primary screen, biochemical, TR-FRET; hit rate 0.4% among 360,000; Tyrosine-protein kinase ABL1 (Homo sapiens) + Ras and Rab interactor 1 (Homo sapiens), …; AID 588664, 2011; inhibition, % at 7.35 µM; in the data active = inhibition above about 5%, passing the limit was not always enough
LEDGF integ inh – blockers of LEDGF/p75-dependent integrase strand transfer – biochemical, TR-FRET, high throughput, primary screen; HIV-1 integrase (with human LEDGF/p75); TR-FRET IN-LEDGF/p75 DNA integration, Eu/Cy5; inhibition, % at 3.7 µM; hit rate 0.64% among 370,000; AID 743269, 2014;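 active = inhibition above the screen-wide mean plus 3 SD, cut at about 13% in these data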;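 also: signal is the Cy5 over europium emission ratio at 671 and 618 nm; 0% = plate median of compound wells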
TCR CD3 inh – inhibitors of human TCR-CD3 interaction, primary screen, biochemical, fluorescence, TAMRA-labeled TCR probe. inhibition, % at 9.4 µM. hit rate 0.37% among 360,000. AID 651800, 2012; in the data active = inhibition above about 19%;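 also: recombinant mutant TCR 2C K166C tagged with TAMRA read by polarization; 0% = receptor in buffer alone and 100% = receptor with positive control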
* marks the source's active call; other numbers are inactive results; . = not tested or not shown.

SMILES | MBD2 DNA inh | UHRF1 binding | Rin1-Abl PPI inh | LEDGF integ inh | TCR CD3 inh
C#CC(=O)CC1(CN(Cc2ccccc2)C(=O)OC(C)(C)C)CCCCC1 | 2 | 4 | 5 | 5 | 2
COC(=O)C1CN(Cc2ccc(OC)cc2)CCS(=O)(=O)N1Cc1cn(CCOC(C)=O)nn1 (stereo not drawn) | 9 | 15 | . | 1 | .
CC(=O)Nc1ccc(C(=O)NCCc2ccccc2)cc1 | 3 | 21* | -1 | 1 | 7
Cn1c(=O)c2c(-c3ccccc3)n(-c3cc([N+](=O)[O-])ccc3O)cc2n(C)c1=O | -7 | -3 | 2 | 0 | -3
CC(=O)c1c(C)n(-c2ccccc2)c2ccc(OCC(O)CN3CCOCC3)cc12 (stereo not drawn) | 0 | 83* | -1 | -4 | 4
Cc1ccc2nc(-c3ccccc3)c(CN3CCSCC3)n2c1 | 1 | 4 | 2 | -1 | -1
COC(=O)c1ccc(=O)c2nc3/c(=C/O)c(O)cc(=O)c3[nH]c12 | 7 | 21* | 38* | 52* | 140*
O=C(c1cncc(Br)c1)N1CCN(S(=O)(=O)c2ccc3ccccc3c2)CC1 | -1 | 4 | 4 | 23* | -1
Cc1cc(C)c(C(=O)Nc2ccc(Br)c(C(F)(F)F)c2)c(C)c1 | -1 | -3 | 0 | 1 | 5
CC1=CC(C)(C(Cl)(Cl)Cl)C(C)=CC1=NO (stereo not drawn) | -7 | 1 | -3 | -1 | -6
Cc1cc(NC(=O)CSCC(=O)Nc2cc(Cl)ccc2N2CCN(C)CC2)no1 | 0 | 28* | 5 | -4 | -2
CC(C)c1ccc(CN2CC(C(=O)Nc3ccccc3)CC2=O)cc1 (stereo not drawn) | -1 | 27* | 5 | 0 | 7
CCc1cccc(NC(=O)CCS(=O)(=O)c2ccc(Br)cc2)c1 | 5 | 17 | 2 | -2 | 5
COc1ccccc1Cc1c(-c2ccccc2)nc2c3ccccc3ccn12 | 5 | 5 | . | 0 | 5
Cc1ccc(S(=O)(=O)N2C[C@H]3N(C(=O)OC(C)C)N(C(=O)OC(C)C)C[C@H](OC(=O)NCc4ccccc4F)[C@@]3(O)C2)cc1 | 7 | 22* | 0 | -3 | -11
COc1ccccc1-c1nc(SCC(=O)Nc2cc(C)on2)c2c(=O)n(C)c(=O)n(C)c2n1 | 5 | 3 | -1 | -1 | -3
CCC(=O)c1ccc(OCc2ccc(C(=O)c3ccccc3)cc2)cc1 | 9 | 22* | -6 | -1 | 1
NC1(C(=O)O)CSSC1 | 2 | 2 | 7 | 2 | 2
CC(=O)c1cccc(NC(=O)CN2CCc3cc4c(cc3C2)OCCCO4)c1 | 1 | 0 | -1 | -1 | 3
COc1cc(C2C(C#N)=C(N)OC3=C2C(=O)CCC3)c([N+](=O)[O-])cc1OC (stereo not drawn) | 3 | -4 | -2 | 13* | 2
CCOC(=O)C1=C(COC(=O)C2(C)CC2(Cl)Cl)NC(=O)NC1c1ccccc1 (stereo not drawn) | -7 | 29* | 0 | -1 | 3
CCCCn1c(N)c(N(CC)C(=O)c2cc3c(s2)CCCCC3)c(=O)[nH]c1=O | 5 | 2 | -1 | -4 | -9
O=C(OCc1ccc([N+](=O)[O-])cc1)c1cnc(Cl)c(Cl)c1 | -2 | -1 | 3 | 1 | 12
CN1CCN(c2nc3c(c(=O)n(C)c(=O)n3C)n2Cc2ccccc2F)CC1 | 1 | 60* | 1 | -4 | -15
O=C(O)C1=C(C(=O)O)C2C=CC1C2 | 12 | 33* | 5 | 5 | -8
Oc1c(Cl)cc(CN2CCCCC2)c2cccnc12 | . | . | 12* | . | .
Cc1ccccc1NC1=C/C(=N\S(=O)(=O)c2cccs2)c2ccccc2C1=O | -5 | -2 | -1 | 47* | -8
COc1ccc(S(=O)(=O)Nc2ccc(O)c3ccccc23)cc1 | -4 | -2 | 0 | 27* | -5
COc1ccc(CN(C)C(=O)CCN=C2NS(=O)(=O)c3ccccc32)c(OC)c1 | -1 | -4 | 0 | 2 | -7

High-throughput results: PubChem, The Scripps Research Institute Molecular Screening Center
